Data taken from the supplement of paper PMC8728848.
The sample as a whole holds a higher share of the strongest signals than the screen did.

Key:
Assay in all cases: glycan array binding signal (z-score within array); higher = stronger binding
Details in all cases: glycan notation: IUPAC condensed, linker removed
[1] = target: Gal6S(b1-3)GlcNAc
Outline: (§1)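 Glycan array data were curated from 3228 arrays in the Consortium for Functional Glycomics database and kept only where the protein sequence was available. Glycan names were converted to IUPAC-condensed notation, and columns mapping to the same glycan were averaged. The binding signal is a within-array Z-score, averaged across arrays of the same protein sequence at different concentrations or buffers and across linkers. Negative Z-scores can be read as non-binding.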

[2] = target: Gal6S(b1-3)GlcNAc6S
Outline: as §1

[3] = target: GalNAc(b1-4)GlcNAc
Outline: as §1

[4] = target: GalNAc(b1-4)GlcNAc6S
Outline: as §1

[5] = target: GlcNAc(b1-2)Man(a1-3)[GlcNAc(b1-2)Man(a1-6)]Man(b1-4)GlcNAc(b1-4)GlcNAc
Outline: as §1

[6] = target: GlcNAc(b1-2)[GlcNAc(b1-4)]Man(a1-3)[GlcNAc(b1-4)][GlcNAc(b1-2)[GlcNAc(b1-6)]Man(a1-6)]Man(b1-4)GlcNAc(b1-4)GlcNAc
Outline: as §1

[7] = target: GlcNAc(b1-3)Fuc
Outline: as §1

[8] = target: GlcNAc(b1-3)Gal(b1-4)GlcNAc(b1-3)Gal(b1-4)GlcNAc(b1-3)Gal(b1-4)GlcNAc(b1-3)Gal(b1-4)GlcNAc(b1-2)Man(a1-3)[GlcNAc(b1-3)Gal(b1-4)GlcNAc(b1-3)Gal(b1-4)GlcNAc(b1-3)Gal(b1-4)GlcNAc(b1-3)Gal(b1-4)GlcNAc(b1-2)Man(a1-6)]Man(b1-4)GlcNAc(b1-4)GlcNAc
Outline: as §1

[9] = target: GlcNAc(b1-3)Gal(b1-4)GlcNAc(b1-3)[GlcNAc(b1-3)Gal(b1-4)GlcNAc(b1-3)]GalNAc
Outline: as §1

[10] = target: GlcNAc(b1-3)Gal(b1-4)GlcNAc(b1-6)[GlcNAc(b1-3)]Gal(b1-4)GlcNAc
Outline: as §1

[11] = target: GlcNAc(b1-6)GalNAc
Outline: as §1

[12] = target: Kdn(a2-3)Gal(b1-4)[Fuc(a1-3)]GlcNAc
Outline: as §1

[13] = target: Man(a1-3)[Man(a1-6)]Man(a1-6)[Man(a1-3)]Man
Outline: as §1

[14] = target: Neu5Ac(a2-3)Gal(b1-3)GlcNAc(b1-3)GalNAc
Outline: as §1

[15] = target: Neu5Ac(a2-3)Gal(b1-3)GlcNAc6S
Outline: as §1

[16] = target: Neu5Ac(a2-3)Gal(b1-4)GlcNAc(b1-3)Gal(b1-3)GlcNAc
Outline: as §1

[17] = target: Neu5Ac(a2-3)Gal(b1-4)GlcNAc(b1-3)Gal(b1-4)GlcNAc(b1-3)Gal(b1-4)GlcNAc(b1-2)Man(a1-3)[Neu5Ac(a2-3)Gal(b1-4)GlcNAc(b1-3)Gal(b1-4)GlcNAc(b1-3)Gal(b1-4)GlcNAc(b1-2)Man(a1-6)]GalNAc
Outline: as §1

[18] = target: Neu5Ac(a2-3)Gal(b1-4)[Fuc(a1-3)]GlcNAc(b1-3)Gal
Outline: as §1

[19] = target: Neu5Ac(a2-6)Gal(b1-4)GlcNAc(b1-2)Man(a1-3)Man(b1-4)GlcNAc(b1-4)GlcNAc
Outline: as §1

[20] = target: Neu5Ac(a2-6)Gal(b1-4)GlcNAc(b1-6)[Gal(b1-3)]GalNAc
Outline: as §1

[21] = target: Neu5Ac(a2-8)Neu5Ac(a2-3)Gal(b1-4)GlcNAc
Outline: as §1

[22] = target: Neu5Ac(a2-8)Neu5Ac(a2-3)[Gal(b1-3)GalNAc(b1-4)]Gal(b1-4)Glc
Outline: as §1

[23] = target: Neu5Ac(a2-8)Neu5Gc(a2-3)Gal(b1-4)GlcNAc
Outline: as §1

[24] = target: Neu5Gc(a2-6)Gal(b1-4)GlcNAc
Outline: as §1

[25] = target: Neu5Gc(b2-6)Gal(b1-4)GlcNAc
Outline: as §1

B1: YghJ (Escherichia coli), E3PJ90 (protein)
chain: MNKKFKYKKSLLAAILSATLLAGCDGGGSGSSSDTPPVDSGTGSLPEVKPDPTPNPEPTPEPTPDPEPTPEPIPDPEPTPEPEPEPVPTKTGYLTLGGSQRVTGATCNGESSDGFTFKPGEDVTCVAGNTTIATFNTQSEAARSLRAVEKVSFSLEDAQELAGSDDKKSNAVSLVTSSNSCPANTEQVCLTFSSVIESKRFDSLYKQIDLAPEEFKKLVNEEVENNAATDKAPSTHTSPVVPVTTPGTKPDLNASFVSANAEQFYQYQPTEIILSEGRLVDSQGYGVAGVNYYTNSGRGVTGENGEFSFSWGEAISFGIDTFELGSVRGNKSTIALTELGDEVRGANIDQLIHRYSTTGQNNTRVVPDDVRKVFAEYPNVINEIINLSLSNGATLGEGEQVVNLPNEFIEQFNTGQAKEIDTAICAKTDGCNEARWFSLTTRNVNDGQIQGVINKLWGVDTNYKSVSKFHVFHDSTNFYGSTGNARGQAVVNISNAAFPILMARNDKNYWLAFGEKRAWDKNELAYITEAPSIVRPENVTRETASFNLPFISLGQVGDGKLMVIGNPHYNSILRCPNGYSWNGGVNKDGQCTLNSDPDDMKNFMENVLRYLSNDRWLPDAKSSMTVGTNLETVYFKKHGQVLGNSAPFAFHKDFTGITVKPMTSYGNLNPDEVPLLILNGFEYVTQWGSDPYSIPLRADTSKPKLTQQDVTDLIAYMNKGGSVLIMENVMSNLKEESASGFVRLLDAAGLSMALNKSVVNNDPQGYPDRVRQRRSTPIWVYERYPAVDGKPPYTIDDTTKEVIWKYQQENKPDDKPKLEVASWQEEVEGKQVTQFAFIDEADHKTPESLAAAKQRILDAFPGLEVCKDSDYHYEVNCLEYRPGTDVPVTGGMYVPQYTQLDLSADTAKAMLQAADLGTNIQRLYQHELYFRTNGRQGERLNSVDLERLYQNMSVWLWNETKYRYEEGKEDELGFKTFTEFLNCYTNNAYVGTQCSAELKKSLIDNKMIYGEESSKAGMMNPSYPLNYMEKPLTRLMLGRSWWDLNIKVDVEKYPGVVNTNGETVTQNINLYSAPTKWFAGNMQSTGLWAPAQQEVSIESKSTVPVTVTVALADDLTGREKHEVSLNRPPRVTKTYDLKANDKVTFKVPYGGLIYIKGDSKEVQSADFTFTGVVKAPFYKDGKWQHDLNSPAPLGELESASFVYTTPKKNLNASNYTGGLEQFANDLDTFASSMNDFYGRDSEDGKHRMFTYKNLPGHKHRFANDVQISIGDAHSGYPVMNSSFSPNSTTLPTTPLNDWLIWHEVGHNAAETPLTVPGATEVANNVLALYMQDRYLGKMNRVADDITVAPEYLEESNGQAWARGGAGDRLLMYAQLKEWAEKNFDIKKWYPDGTPLPEFYSEREGMKGWNLFQLMHRKARGDEVSNDKFGGKNYCAESNGNAADTLMLCASWVAQTDLSEFFKKWNPGANAYQLPGASEMSFEGGVSQSAYNTLASLDLPKPEQGPETINQVTEHKMSAE
glycan array binding signal (z-score) [1]: 0.437
glycan array binding signal (z-score) [2]: 2.04
glycan array binding signal (z-score) [3]: 1.36
glycan array binding signal (z-score) [4]: 0.943
glycan array binding signal (z-score) [5]: 0.16
glycan array binding signal (z-score) [6]: -0.048
glycan array binding signal (z-score) [7]: -0.862
glycan array binding signal (z-score) [8]: 4.26
glycan array binding signal (z-score) [9]: 2.97
glycan array binding signal (z-score) [10]: -1.26
glycan array binding signal (z-score) [11]: -1.05
glycan array binding signal (z-score) [12]: -0.222
glycan array binding signal (z-score) [13]: -1.22
glycan array binding signal (z-score) [14]: -0.159
glycan array binding signal (z-score) [15]: -0.847
glycan array binding signal (z-score) [16]: 0.515
glycan array binding signal (z-score) [17]: 2.64
glycan array binding signal (z-score) [18]: -1.23
glycan array binding signal (z-score) [19]: -1
glycan array binding signal (z-score) [20]: -1.4
glycan array binding signal (z-score) [21]: 5.47
glycan array binding signal (z-score) [22]: 0.298
glycan array binding signal (z-score) [23]: -0.939
glycan array binding signal (z-score) [24]: -0.154
glycan array binding signal (z-score) [25]: 3.37
